In the library only some 4.6% were active in any assay of this set; here they are far more common.
D1 PAM: human D1 dopamine receptor positive modulation; P21728; HEK293 TREx D1 cells, calcium flux, dopamine EC20 potentiation; potentiation, % at 10 µM; 0.036% of 360,000 active; AID 504651; in the data active = potentiation above about 30%; also: 0% is about no effect
Target sequence (P21728 whole entry, looked up): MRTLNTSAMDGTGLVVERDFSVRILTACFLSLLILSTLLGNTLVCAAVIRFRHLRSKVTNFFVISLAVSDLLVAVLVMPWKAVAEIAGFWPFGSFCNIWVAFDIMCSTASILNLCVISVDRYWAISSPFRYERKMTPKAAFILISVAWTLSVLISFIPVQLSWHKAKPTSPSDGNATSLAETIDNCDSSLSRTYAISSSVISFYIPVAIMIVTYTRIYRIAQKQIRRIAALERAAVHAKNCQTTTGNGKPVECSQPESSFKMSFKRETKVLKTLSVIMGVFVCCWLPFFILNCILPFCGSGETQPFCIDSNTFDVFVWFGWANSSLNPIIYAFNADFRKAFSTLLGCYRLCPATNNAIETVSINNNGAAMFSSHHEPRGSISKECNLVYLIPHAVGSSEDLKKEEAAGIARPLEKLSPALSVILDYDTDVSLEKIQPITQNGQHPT
D1 agonist: activates the human D1 dopamine receptor | P21728 | HEK293 T-REx D1 cells, calcium flux, agonist mode | activation, % at 2 µM | 1% of 360,000 active | AID 504660; also: 0% is about no effect
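Inducible HEK293 T-REx D1 cells, force-coupled to calcium signalling, were plated at 4000 cells/well with tetracycline and held overnight at 30 C. After no-wash calcium dye loading, compound-evoked calcium rise over 180 s flagged agonists.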
D1 antagonist: antagonists of human D1 dopamine receptor; 3.2% of 360,000 active; P21728; activity change, negative = inhibition, % at 10 µM; HEK293 TREx D1 cells, calcium flux, dopamine EC80; stronger effect = lower value; in the data active = activity change below about -30%; also: % is scaled to controls: 0 for no effect and ±100 for the full control effect
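Kinetic fluorescence of a calcium dye serves as the read-out. D1-expressing Hek293 Trex cells, induced overnight at 30 C, are exposed to compound for 180 s before an EC80 dopamine addition, then read 180 s further.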
TRHR PAM: allosterically enhances the human TRH receptor; P34981; TRHR cells, fluo-8 calcium fluorescence, EC20 TRH enhancement; enhancement, % at 2 µM; 0.66% of 360,000 active; AID 493056; in the data active = enhancement above about 30%; also: 0% is about no effect
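TRHR-expressing cells loaded with fluo-8 calcium dye were read kinetically (ex 480/em 530) during compound addition, then stimulated with an EC20 of TRH (10 nM final). Enhancement of the Gq-mediated intracellular calcium response was scored.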
TRHR ag: activates the human TRH receptor; activation, % at 2 µM; P34981; 0.18% of 360,000 active; TRHR cells, calcium flux fluo-8, FDSS agonist mode; also: 0% is about no effect
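TRHR-expressing cells, plated overnight in medium with 10% serum, were loaded with fluo-8 calcium dye at room temperature. After a 10 s baseline, library compound was pin-added and calcium release was recorded kinetically (ex 480/em 530) as agonist response.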
Numbers without * were called inactive; x = no result given; ! = not active in a repeat. Rule as the data show it, unless noted: active = activation above about 30%; inactive = the rest.

SMILES | D1 PAM | D1 agonist | D1 antagonist | TRHR PAM | TRHR ag
Cc1ccc(N2C(=O)N(Cc3cc(=O)n4ccccc4n3)c3ccccc3S2(=O)=O)cc1Cl | 0 | 2 | -7 | 1 | 0
Cc1ccc(CNC(=O)c2ccc(N3Cc4ccccc4Oc4ncccc43)s2)cc1 | -1 | -1 | 19 | -4 | 1
NC(=O)CC(NC(=O)Cc1cccc2ccccc12)c1ccc(NCc2ccc(F)cc2)c([N+](=O)[O-])c1 (stereo unspecified) | 3 | 2 | 19 | -1 | -1
CCOc1ccc(C(=O)Nc2nc(-c3ccc(Br)cc3)ns2)cc1 | -2 | -1 | 1 | 6 | 0
COc1cccc(C(c2ccccc2)N2C3CCC2CN(S(=O)(=O)c2ccc(F)cc2)CC3)c1 (stereo unspecified) | -3 | 62* | -1 | -4 | 0
O=C(Nc1c(C(=O)N2CCN(c3ccc(F)cc3)CC2)oc2ccccc12)c1c(F)cccc1F | -5 | 2 | -59* | 23 | -2
COC(=O)/C=C/c1cnc[nH]1 | 8 | 2 | -31* | -1 | 1
O=C(NCCC1=CCCCC1)C(c1ccccc1)c1ccccc1 | -8 | 5 | -33* | -4 | 0
CCc1ccc(NC(=O)C2CCCN(S(=O)(=O)c3ccc4c(c3)CCCN4C(C)=O)C2)cc1 (stereo unspecified) | -10 | 3 | -32*! | 15 | 0
CC1(c2ccc(OC(F)F)cc2)NC(=O)N(CC(=O)c2ccc3c(c2)OCO3)C1=O (stereo unspecified) | 0 | 47* | -43* | -11 | 8
CCn1c(SCC(=O)Nc2sc(C)c(C)c2C#N)nnc1C(C)C | -3 | 1 | 11 | 31* | -1
O=c1[nH]c(=O)n(Cc2ccco2)c2c1C(C(F)(F)F)(C(F)(F)F)N=C(CCC1CCCCC1)N2 | -5 | 26 | 23 | 4 | 2
Cc1cccc(NS(=O)(=O)c2ccc3[nH]c4c(c3c2)CCCCCC4)c1 | -6 | 1 | -87* | -2 | 0
CNC(=O)COC(=O)c1ccccc1C(=O)c1ccc(Cl)c([N+](=O)[O-])c1 | -5 | 1 | -13 | -7 | -1
COc1cccc(C(=O)Nc2ccc3nc(SCc4ccc(C)cc4)sc3c2)c1 | 1 | 7 | -2 | 6 | 1
CCOC(=O)C1C(=O)NC(N2CCN(Cc3ccccc3)CC2)=NC1c1ccccc1 (stereo unspecified) | -2 | 2 | 4 | -9 | 0
COc1ccc(NS(=O)(=O)c2cccc(C(=O)N/N=C(\C)c3cccnc3)c2)cc1 | -9 | 3 | 15 | 25 | 0
O=C(C1CCN(S(=O)(=O)c2cccs2)CC1)N1CCN(c2ccccc2F)CC1 | 2 | 0 | -15 | 9 | -1
CCOc1ccc(CN2CCN(CC(O)Cn3c4ccccc4c4ccccc43)CC2)cc1 (stereo unspecified) | -2 | 16 | -6 | 0 | 1
COc1ccc2[nH]c(=O)c(CN(C(=O)c3cccnc3)c3ccccc3)cc2c1 | 36* | 0 | 1 | 12 | 0
Cc1ccccc1Nc1nnc(SCC(=O)NCc2cccs2)s1 | -8 | 0 | -41* | 4 | 0
O=C(N=c1ccn(-c2nc3ccccc3nc2NS(=O)(=O)c2ccc(Cl)cc2)cc1)c1ccccc1Cl | -2 | 89* | 2 | -11 | 13
CCc1ccc(C(=O)c2cn(CC(=O)Nc3ccc4c(c3)OCO4)c3ccc(OC)cc3c2=O)cc1 | -1 | 2 | -2 | 2 | 0
COc1cccc(COC(=O)C2CCN(S(=O)(=O)c3ccc(C)cc3C)CC2)c1OC | -18 | 18 | -44* | -4 | 1
COc1ccc2c3c(cccc13)C(=O)CC2 | -10 | 52* | 0 | 8 | 122*
SMILES | D1 PAM | D1 agonist | D1 antagonist | TRHR PAM | TRHR ag
CC(=O)N1CCOc2ccc(S(=O)(=O)NCc3ccc(Cl)cc3)cc21 | -7 | 4 | -1 | -3 | 0
CCn1c(=O)c(C(=O)Nc2cc(OC)c(OC)c(OC)c2)nc2ccccc21 | -2 | 6 | 7 | -5 | 0
COc1ccc(N=Cc2oc3ccc4ccccc4c3c2O)cc1 | 0 | 78* | -4 | -2 | 24
CN(C)N=Nc1ccc(S(=O)(=O)/N=C(\O)c2ccccc2)cc1 | -4 | 1 | 0 | 5 | 1
CC(C)c1ccc(CNc2nc(-c3ccco3)nn2S(=O)(=O)c2ccccc2)cc1 | 1 | 4 | -4 | -13 | 1
CCCC/C(=N\NC(=O)c1ccc(Br)o1)c1ccccc1 | -4 | 1 | -66* | -6 | 0
Clc1cccc(CNCCCSc2ncccn2)c1Cl | -4 | 14 | -19 | -2 | 1
CCCC12CN3CC(CCC)(CN(C1)C3c1ccc(OC(C)C)cc1)C2=O (stereo unspecified) | -1 | -2 | 2 | -5 | 0
Oc1ccc(Br)cc1C1C=C(c2ccc3c(c2)OCO3)NC(c2cccc(F)c2)N1 (stereo unspecified) | -5 | 18 | -9 | 7 | 0
Cc1ccccc1OCC(O)Cn1c(=N)n(CCN2CCOCC2)c2ccccc21 (stereo unspecified) | -6 | 5 | -35*! | 2 | 0
Cc1onc(-c2ccccc2)c1C(=O)Nc1ccc(S(=O)(=O)Nc2nccs2)cc1 | -4 | 1 | -40* | -4 | 0
CCOC(=O)c1c(C)[nH]c(C(=O)O)c1C | -5 | 3 | -2 | 0 | 0
Cc1csc(NC(=O)CSc2ccc(-c3ccccn3)nn2)n1 | 1 | -3 | -98* | 2 | -1
CCCCCCC(=O)Nc1cc2nc3c(nc2cc1C)c(=O)n(C)c(=O)n3C | 0 | 0 | -8 | 10 | -1
O=C(CNS(=O)(=O)c1ccccc1)OCC(=O)c1ccc(F)cc1 | -2 | 2 | 4 | 1 | -1
N#C/C(=C/c1ccc(-c2ccc(S(N)(=O)=O)cc2)o1)c1nc2ccccc2s1 | -9 | 265* | -4 | 20 | 93*
CCN(CC)CCCNC(=O)c1cc(-c2ccc(O)cc2)on1 | -5 | 5 | -44* | 16 | 0
Cc1cc(-c2cccs2)c2c(N)c(C(=O)c3ccc4c(c3)OCO4)sc2n1 | 7 | 61* | 14 | -7 | 18
CCOc1ccc(CCNC(=O)c2ccc(CSCc3ccccc3C)o2)cc1OCC | -3 | 36* | -22 | -1 | 3
Cc1nc(NC2=NCN(CCc3ccccc3)CN2)nc2ccccc12 | 1 | 2 | -14 | 5 | 1
O=C(NC1CCCCC1)C(c1ccccc1F)N(C(=O)c1csnn1)C1CCCC1 (stereo unspecified) | x | 61* | -23 | 2 | -1
CCCS(=O)(=O)N1CC(=O)N(c2ccc(C)cc2)C(C)(C(=O)NC2CCCCCC2)C1 (stereo unspecified) | 0 | -2 | -1 | 2 | -1
